Inconclusive results are not listed. More than one record can exist for a structure, and the calls need not agree. Calls of active or inactive are those of the source. Unless noted, calls come from the whole dose curve; as a rule, active = well fitted curve in the direction sought with a large enough effect in the repeat runs; inconclusive = weak or mixed curves; inactive = no such curve, though single readings can be large; an effect the other way counts as inactive or inconclusive.
Legend:
[1] = qHTS assay to identify aromatase inhibitors - cell viability counter screen (AID 743084);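 note: cells stimulated with testosterone during compound exposure; nearly all actives have a fitted effect of over 55% in size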; note: potency is the fitted concentration of half-maximal effect
[2] = target: Aryl hydrocarbon receptor (Homo sapiens) (UniProt P35869); assay: qHTS assay to identify small molecule that activate the aryl hydrocarbon receptor (AhR) signaling pathway (AID 743085); note: nearly all actives have a fitted effect of over 15% in size; note: potency is the fitted concentration of half-maximal effect;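 for activation: HG2L7.5c1 human HepG2 liver cells with stably integrated DRE-driven firefly reporter; series mostly up to about 70 µM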
Summary of the method: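 24 h compound exposure, 37C, HepG2-derived HG2L7.5c1 cells with DRE-responsive luciferase. Readouts: fluorescence viability, then luminescence at room temperature after 30 min.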

[3] = qHTS assay to identify small molecule that activate the aryl hydrocarbon receptor (AhR) signaling pathway - cell viability counter screen (AID 743086);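 note: HepG2 liver cells carrying the AhR DRE luciferase reporter; series mostly up to about 70 µM; nearly all actives have a fitted effect of over 45% in size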
Summary of the method: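 HepG2-AhR-luc (HG2L7.5c1) cells, 4000/well, were preincubated 5 h at 37C, exposed to compound in qHTS format for 24 hr at 37C, then given CellTiter-Fluor for 30 min; viability was read as fluorescence in the reporter wells.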

[4] = qHTS assay for small molecule activators of the heat shock response signaling pathway - cell viability counter screen (AID 743209); note: nearly all actives have a fitted effect of over 50% in size
Summary of the method: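 Luminescence from CellTiter-Glo, added after the beta-lactamase FRET read, gave the viability signal. Cells were HSE-bla HeLa treated with DMSO-dissolved compounds for 5 h at 37 C following overnight plating.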

[5] = qHTS assay to identify small molecule agonists of the peroxisome proliferator-activated receptor delta (PPARd) signaling pathway - cell viability counter screen (AID 743211); note: nearly all actives have a fitted effect of over 55% in size; note: potency is the fitted concentration of half-maximal effect
Summary of the method: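 Luminescent ATP viability assay (CellTiter-Glo, 30 min RT) in UAS-bla HEK293H cells carrying the PPAR delta reporter construct, 3000 cells/well, after a 17 h compound treatment at 37 C.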

[6] = qHTS assay to identify small molecule agonists of the farnesoid-X-receptor (FXR) signaling pathway - cell viability counter screen (AID 743218); note: nearly all actives have a fitted effect of over 45% in size; note: potency is the fitted concentration of half-maximal effect
Summary of the method: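 HEK 293T FXR-bla cells; 5 h pre-incubation, 16 h compound exposure at 37 C; LiveBLAzer substrate 2 h RT, then CellTiter-Glo 30 min RT, luminescence.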

[7] = target: Peroxisome proliferator-activated receptor gamma (Homo sapiens) (UniProt P37231); assay: qHTS assay to identify small molecule agonists of the peroxisome proliferator-activated receptor gamma (PPARg) signaling pathway (AID 743094; active = well fitted activation curve with a large enough effect in the signal ratio in the repeat runs, not every such curve was filed as active; the % refers to the signal ratio; note: potency is the fitted concentration of half-maximal effect)
Summary of the method: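 Beta-lactamase FRET fluorescence was the read-out after a 1 h room-temperature substrate step, following 17 h compound treatment at 37C of HEK293H cells expressing a UAS-driven bla reporter responsive to PPARg.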

[8] = target: Peroxisome proliferator-activated receptor gamma (Homo sapiens) (UniProt P37231); assay: qHTS assay to identify small molecule antagonists of the peroxisome proliferator-activated receptor gamma (PPARg) signaling pathway (AID 743191; calls by dose curve; note: series mostly up to about 63 µM; nearly all actives have a fitted effect of over 30% in size)
Summary of the method: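 GeneBLAzer PPARg UAS-bla HEK293H cells carrying a UAS-driven beta-lactamase reporter were plated at 3000 cells/well, preincubated 5 h at 37C, then given compound for 17 h at 37C; LiveBLAzer B/G FRET substrate was read after 1 h at room temperature.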

[9] = qHTS assay to identify small molecule antagonists of the peroxisome proliferator-activated receptor gamma (PPARg) signaling pathway - cell viability counter screen (AID 743194); note: nearly all actives have a fitted effect of over 55% in size
Summary of the method: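 PPARg-UAS-bla HEK293H cells were plated, rested 5 h at 37 C, then treated with compounds plus rosiglitazone (50 nM final) for 17 h at 37 C; viability was then read by CellTiter-Glo luminescence after 30 min at room temperature.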

[10] = qHTS assay for small molecule agonists of the antioxidant response element (ARE) signaling pathway (AID 743202; active = well fitted activation curve with a large enough effect in the signal ratio in the repeat runs, not every such curve was filed as active; the % refers to the signal ratio; note: potency is the fitted concentration of half-maximal effect)
Summary of the method: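 Compounds delivered in DMSO to ARE-bla HepG2 cells (2,000 cells/well, pre-incubated 5 h) and left 16 h at 37 C. LiveBLAzer B/G FRET substrate then added for 2 h at RT before fluorescence reading.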

[11] = qHTS assay for small molecule agonists of the antioxidant response element (ARE) signaling pathway - cell viability counter screen (AID 743203; calls by dose curve; note: nearly all actives have a fitted effect of over 55% in size; note: potency is the fitted concentration of half-maximal effect)
Summary of the method: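 HepG2 cells carrying ARE-driven beta-lactamase; 2,000 cells/well; 5 hrs plating; compound pinned from DMSO; 16 hrs 37C/5% CO2; CellTiter-Glo added; 30 min RT; luminescence.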

[12] = target: Peroxisome proliferator-activated receptor delta (Homo sapiens) (UniProt Q03181); assay: qHTS assay to identify small molecule agonists of the peroxisome proliferator-activated receptor delta (PPARd) signaling pathway (AID 743212; calls by dose curve; note: potency is the fitted concentration of half-maximal effect)
Summary of the method: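 A PPARd-bla HEK293H line with beta-lactamase under an Upstream Activator Sequence is treated with compounds at 37 C. Substrate loading for 2 h at room temperature precedes the fluorescence measurement.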

[13] = target: Peroxisome proliferator-activated receptor delta (Homo sapiens) (UniProt Q03181); assay: qHTS assay to identify small molecule antagonists of the peroxisome proliferator-activated receptor delta (PPARd) signaling pathway (AID 743215; active = well fitted inhibition curve with a large enough effect in the signal ratio in the repeat runs, not every such curve was filed as active; the % refers to the signal ratio;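 note: cells stimulated with agonist L165041 at 300 nM final during compound exposure; series mostly up to about 62 µM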)
Summary of the method: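 Read-out is beta-lactamase FRET fluorescence, measured 2 h after substrate addition at room temperature. Beforehand, UAS-bla HEK293H cells carrying the PPARd reporter were exposed to compounds with L165041 at 300 nM final for 17 h at 37 C.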

[14] = target: Bile acid receptor (Homo sapiens) (UniProt Q96RI1); assay: qHTS assay to identify small molecule antagonists of the farnesoid-X-receptor (FXR) signaling pathway (AID 743217; active = well fitted inhibition curve with a large enough effect in the signal ratio in the repeat runs, not every such curve was filed as active; the % refers to the signal ratio)
Summary of the method: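 HEK 293T FXR-UAS-bla, 5000 cells/well; compound + CDCA 50 uM final; 16 h, 37 °C; B/G FRET substrate 2 h RT; fluorescence.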

[15] = target: Vitamin D3 receptor (Homo sapiens) (UniProt P11473); assay: qHTS assay to identify small molecule agonists of the vitamin D receptor (VDR) signaling pathway (AID 743222; calls by dose curve)
Summary of the method: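 VDR-bla cells, 2,000/well; 4 h preincubation 37C; cpd (DMSO) 16 h; LiveBLAzer B/G substrate 2 h RT; fluorescence intensity read.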

[16] = qHTS assay to identify small molecule antagonists of the peroxisome proliferator-activated receptor delta (PPARd) signaling pathway - cell viability counter screen (AID 743213); note: nearly all actives have a fitted effect of over 50% in size; note: potency is the fitted concentration of half-maximal effect
Summary of the method: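 Viability counter-screen, qHTS format: PPARd-bla HEK293H, L165041 300 nM final, 17 h compound exposure at 37 C, CellTiter-Glo luminescence after 30 min RT.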

[17] = target: Bile acid receptor (Homo sapiens) (UniProt Q96RI1); assay: qHTS assay to identify small molecule agonists of the farnesoid-X-receptor (FXR) signaling pathway (AID 743220; active = well fitted activation curve with a large enough effect in the signal ratio in the repeat runs, not every such curve was filed as active; the % refers to the signal ratio)
Summary of the method: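 Beta-lactamase reporter under UAS control in GeneBLAzer FXR HEK 293T cells (5000/well) measured with LiveBLAzer FRET substrate after 2 h at room temperature. Compound exposure lasted 16 h at 37C.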

[18] = qHTS assay to identify small molecule antagonists of the farnesoid-X-receptor (FXR) signaling pathway - cell viability counter screen (AID 743221; active = well fitted cell-killing curve with a large enough effect in the repeat runs, not every such curve was filed as active; note: nearly all actives have a fitted effect of over 50% in size)
Summary of the method: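 In GeneBLAzer FXR-UAS-bla HEK 293T cells stimulated with 50 uM chenodeoxycholic acid (final), compounds acted for 16 h at 37 C. Viability was assessed afterwards by CellTiter-Glo luminescence.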

[19] = qHTS assay for small molecule activators of the heat shock response signaling pathway (AID 743210; active = well fitted activation curve with a large enough effect in the signal ratio in the repeat runs, with a control signal flat, not every such curve was filed as active; the % refers to the signal ratio;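 note: HeLa cells with beta-lactamase reporter driven by heat shock elements; series mostly up to about 63 µM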)
Summary of the method: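 Reporter gene assay: HeLa cells stably bearing an HSE-bla construct, compound treatment 5 h at 37 C, LiveBLAzer substrate 2.5 h at RT, fluorescence intensity.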

[20] = target: Vitamin D3 receptor (Homo sapiens) (UniProt P11473); assay: qHTS assay to identify small molecule antagonists of the vitamin D receptor (VDR) signaling pathway (AID 743223; active = well fitted inhibition curve with a large enough effect in the signal ratio in the repeat runs, not every such curve was filed as active; the % refers to the signal ratio)
Summary of the method: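 Agonist 1alpha,25-dihydroxyvitamin D3 (3 nM in well) was added with each compound to VDR-bla cells preincubated 4 h. Cells stood 16 h at 37C, then FRET substrate 2 h at room temperature; fluorescence intensity recorded.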

Measured: Potency

Chain of Bile acid receptor (Homo sapiens) (Q96RI1 whole entry, looked up): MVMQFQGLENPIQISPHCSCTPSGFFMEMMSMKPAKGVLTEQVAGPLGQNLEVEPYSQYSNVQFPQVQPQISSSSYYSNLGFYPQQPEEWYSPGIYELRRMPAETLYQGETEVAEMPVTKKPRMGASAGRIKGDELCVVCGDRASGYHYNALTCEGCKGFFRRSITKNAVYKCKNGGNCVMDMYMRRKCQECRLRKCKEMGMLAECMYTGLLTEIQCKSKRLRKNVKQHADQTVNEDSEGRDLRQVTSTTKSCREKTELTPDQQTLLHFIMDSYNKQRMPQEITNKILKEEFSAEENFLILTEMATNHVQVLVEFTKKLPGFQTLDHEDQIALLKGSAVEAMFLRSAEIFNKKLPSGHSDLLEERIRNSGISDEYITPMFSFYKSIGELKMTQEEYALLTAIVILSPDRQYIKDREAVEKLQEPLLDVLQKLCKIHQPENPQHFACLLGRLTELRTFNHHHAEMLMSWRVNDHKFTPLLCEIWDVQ
Chain of Peroxisome proliferator-activated receptor delta (Homo sapiens) (Q03181 whole entry, looked up): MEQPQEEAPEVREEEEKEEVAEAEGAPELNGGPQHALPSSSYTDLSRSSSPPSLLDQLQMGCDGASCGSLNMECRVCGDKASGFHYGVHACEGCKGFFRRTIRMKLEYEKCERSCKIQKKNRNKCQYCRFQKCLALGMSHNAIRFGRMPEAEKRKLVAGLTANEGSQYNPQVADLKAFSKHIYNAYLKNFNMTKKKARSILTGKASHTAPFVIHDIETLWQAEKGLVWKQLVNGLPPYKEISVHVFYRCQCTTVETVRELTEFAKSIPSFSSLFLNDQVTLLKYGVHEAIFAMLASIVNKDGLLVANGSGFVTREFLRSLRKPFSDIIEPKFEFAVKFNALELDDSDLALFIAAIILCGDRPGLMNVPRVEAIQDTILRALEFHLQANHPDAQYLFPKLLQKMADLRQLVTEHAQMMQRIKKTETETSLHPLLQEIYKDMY
Chain of Aryl hydrocarbon receptor (Homo sapiens) (P35869 whole entry, looked up): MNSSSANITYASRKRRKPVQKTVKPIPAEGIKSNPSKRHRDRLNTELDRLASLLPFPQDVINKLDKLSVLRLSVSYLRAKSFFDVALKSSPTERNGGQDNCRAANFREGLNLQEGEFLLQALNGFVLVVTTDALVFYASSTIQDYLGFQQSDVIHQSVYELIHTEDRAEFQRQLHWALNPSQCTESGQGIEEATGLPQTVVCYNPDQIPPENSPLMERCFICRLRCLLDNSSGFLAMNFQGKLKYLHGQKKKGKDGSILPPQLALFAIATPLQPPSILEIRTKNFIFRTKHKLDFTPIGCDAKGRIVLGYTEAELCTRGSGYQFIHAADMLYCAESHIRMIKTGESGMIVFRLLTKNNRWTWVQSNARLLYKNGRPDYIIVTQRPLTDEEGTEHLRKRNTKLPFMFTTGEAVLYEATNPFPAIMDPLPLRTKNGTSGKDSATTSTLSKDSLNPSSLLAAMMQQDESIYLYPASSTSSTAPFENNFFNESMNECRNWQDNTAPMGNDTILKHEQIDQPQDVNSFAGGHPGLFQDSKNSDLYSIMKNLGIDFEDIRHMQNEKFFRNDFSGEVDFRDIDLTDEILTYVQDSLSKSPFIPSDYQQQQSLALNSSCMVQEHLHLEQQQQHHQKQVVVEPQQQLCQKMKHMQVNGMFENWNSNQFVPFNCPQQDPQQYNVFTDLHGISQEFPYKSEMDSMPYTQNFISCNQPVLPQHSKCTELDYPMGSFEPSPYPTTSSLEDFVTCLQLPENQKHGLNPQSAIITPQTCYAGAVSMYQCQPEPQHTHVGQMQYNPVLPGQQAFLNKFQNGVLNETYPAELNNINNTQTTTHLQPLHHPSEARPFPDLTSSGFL
Chain of Vitamin D3 receptor (Homo sapiens) (P11473 whole entry, looked up): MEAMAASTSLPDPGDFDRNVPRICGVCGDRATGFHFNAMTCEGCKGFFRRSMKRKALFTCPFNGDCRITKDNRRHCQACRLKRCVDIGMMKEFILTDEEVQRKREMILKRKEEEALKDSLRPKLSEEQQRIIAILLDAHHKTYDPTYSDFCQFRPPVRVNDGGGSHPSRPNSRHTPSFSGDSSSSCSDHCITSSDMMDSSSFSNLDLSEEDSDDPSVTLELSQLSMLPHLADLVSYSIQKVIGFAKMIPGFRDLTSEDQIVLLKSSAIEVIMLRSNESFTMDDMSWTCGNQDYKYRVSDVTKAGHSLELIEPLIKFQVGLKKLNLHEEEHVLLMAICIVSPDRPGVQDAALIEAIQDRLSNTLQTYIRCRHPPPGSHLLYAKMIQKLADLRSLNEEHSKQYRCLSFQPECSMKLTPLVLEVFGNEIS
Chain of Peroxisome proliferator-activated receptor gamma (Homo sapiens) (P37231 whole entry, looked up): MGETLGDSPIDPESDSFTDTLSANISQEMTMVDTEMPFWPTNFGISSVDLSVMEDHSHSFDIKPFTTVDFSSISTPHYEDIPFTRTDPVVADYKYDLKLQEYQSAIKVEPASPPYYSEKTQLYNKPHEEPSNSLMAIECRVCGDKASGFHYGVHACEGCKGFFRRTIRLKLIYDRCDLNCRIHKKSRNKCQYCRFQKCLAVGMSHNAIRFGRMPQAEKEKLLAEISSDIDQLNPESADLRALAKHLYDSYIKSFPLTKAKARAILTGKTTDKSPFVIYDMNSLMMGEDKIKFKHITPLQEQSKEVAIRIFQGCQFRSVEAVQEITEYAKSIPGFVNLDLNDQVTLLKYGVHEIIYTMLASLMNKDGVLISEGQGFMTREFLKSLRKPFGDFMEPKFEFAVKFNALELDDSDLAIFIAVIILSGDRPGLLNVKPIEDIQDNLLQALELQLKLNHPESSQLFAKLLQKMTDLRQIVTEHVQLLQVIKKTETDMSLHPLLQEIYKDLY

CCc1c(C(=O)NN2CCCCC2)nn(-c2ccc(Cl)cc2Cl)c1-c1ccc(Br)cc1
active: [5] 12.3 µM | [6] 24.5 µM
inactive: [1] | [2] | [3] | [4]

CCOCC(O)COc1ccc(NC(=O)CC[S+](C)C)cc1 (stereo not drawn)
inactive: [1] | [7] | [8] | [9] | [10] | [11] | [4] | [5] | [12] | [13] | [14] | [6] | [15]
active: [2] 5.31 µM

Nc1c(CC(=O)O)cccc1C(=O)c1ccc(Br)cc1
inactive: [1] | [2] | [9] | [10] | [4] | [5] | [16] | [13] | [14] | [17] | [18]

CNCCCCOc1ccccc1Cc1ccccc1
active: [11] 29.8 µM | [5] 26.6 µM | [16] 13.3 µM
inactive: [1] | [2] | [7] | [9] | [4] | [19] | [17]

Cc1oc(-c2ccccc2)nc1CCOc1cccc2c1ccn2CCC(=O)O
inactive: [2] | [9] | [4] | [19] | [5] | [16] | [13] | [18] | [15]
active: [1] 27.3 µM | [7] 0.0174 µM | [12] 8.71 µM

CCC(CC)Nc1ccc(C)c(C)c1
inactive: [1] | [3] | [7] | [8] | [9] | [10] | [11] | [4] | [5] | [16] | [6] | [18]

OCCN1CCN(CCCN2c3ccccc3C=Cc3ccccc32)CC1
inactive: [2] | [10] | [4] | [12] | [6] | [15] | [20]
29.8 µM (active) and inactive: [1]

CCCCC/C=C\C/C=C\CCCCCCCC(=O)NC(C)c1ccccc1 (stereo not drawn)
inactive: [1] | [3] | [7] | [9] | [11] | [4] | [13] | [6] | [18]
active: [10] 29.8 µM

C#Cc1cccc(Nc2ncnc3cc(OCCOC)c(OCCOC)cc23)c1
active: [2] 2.66 µM
inactive: [1] | [8] | [9] | [11] | [4] | [19] | [5] | [12] | [16] | [14] | [6] | [17] | [18]

CCC(=O)O[C@]1(C(=O)CCl)[C@@H](C)C[C@H]2[C@@H]3CCC4=CC(=O)C=C[C@]4(C)[C@@]3(F)[C@@H](O)C[C@@]21C
inactive: [1] | [3] | [7] | [8] | [9] | [11] | [4] | [19] | [16] | [18] | [15]

Reference: PubChem BioAssay (Tox21)
